In PubChem BioAssay (Tox21):
Inconclusive results are not listed. A number with no mark means an inactive call. Active and inactive are the calls of the source. The call rests on the fitted dose curve; in most records, active means well fitted inhibition curve with a large enough effect in the repeat runs; inconclusive means weak or mixed curves; inactive means no such curve, though single readings can be large or run the other way.

target: Cytochrome P450 2D6 (Homo sapiens) (UniProt P10635); experiment: Cytochrome P450 Family 2 Subfamily D Member 6 (CYP2D6) small molecule antagonists: luciferase reporter qHTS assay (AID 1671196); settings: P450-Glo CYP2D6 enzyme assay, luciferin luminescence, 1 h; series mostly up to 115 µM; activity change, negative = inhibition: at the top concentration; further: nearly all actives have a fitted effect of over 50% in size
Sequence (P10635 whole entry, looked up): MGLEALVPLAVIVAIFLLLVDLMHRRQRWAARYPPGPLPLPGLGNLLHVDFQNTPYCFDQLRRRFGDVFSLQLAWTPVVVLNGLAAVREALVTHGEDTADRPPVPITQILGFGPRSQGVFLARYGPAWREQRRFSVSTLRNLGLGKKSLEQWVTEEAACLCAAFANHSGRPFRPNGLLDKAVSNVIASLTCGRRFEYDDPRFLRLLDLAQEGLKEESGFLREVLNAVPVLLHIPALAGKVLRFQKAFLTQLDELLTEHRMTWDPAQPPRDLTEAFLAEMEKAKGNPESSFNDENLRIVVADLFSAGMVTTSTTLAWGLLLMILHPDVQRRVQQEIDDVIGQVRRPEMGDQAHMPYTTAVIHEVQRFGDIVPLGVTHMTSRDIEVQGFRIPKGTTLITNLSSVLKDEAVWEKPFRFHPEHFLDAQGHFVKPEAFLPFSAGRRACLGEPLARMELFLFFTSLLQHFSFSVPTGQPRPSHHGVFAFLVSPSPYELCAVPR
Text: U.S. Tox21 Program National Center for Advancing Translational Sciences [NCATS] U.S. Environmental Protection Agency [EPA] National Institutes of Environmental Health Sciences [NIEHS] National Toxicology Program [NTP] U.S. Food and Drug Administration [FDA] Tox21 Assay Overview: Cytochrome P450 (CYP) enzymes are membrane-bound hemeproteins that play a key role in metabolism of drugs and xenobiotics. Evaluation of the effect of chemicals on CYP isozymes is useful to minimize the adverse drug reactions and toxicities in drug development process. Tox21 chemicals were tested for their effect on CYP enzyme activities by using P450-Glo (TM) screening systems (Promega Corporation, Madison, WI). These systems provide a luminescent method containing proluciferin substrates and are converted to luciferin products by CYP isozymes. The luciferin products formed are detected with a luciferin detection reagent, and the amount of light produced is proportional to CYP activity. P450-Glo (TM) CYP2D6 screening system (Catalog. No. V9890) was used to detect the compounds that interfere in CYP2D6 activity.
Tox21 Assay Protocol Summary: Two ul of enzyme-substrate mix was dispensed into medium binding white/solid 1536-well plates (Greiner Bio-One North America Inc., Monroe, NC) using a BioRaptr Flying Reagent Dispenser (FRD, Beckman Coulter, Brea, CA). […] The assay plates were incubated at room temperature for 10 min. Then 2 ul of NADPH regeneration solution was added to each well of the assay plates using an FRD and incubated at room temperature for 1 h. The reaction was stopped by adding 4 ul of detection reagent using an FRD and after 20 min incubation at room temperature the luminescence signal was measured using a ViewLux plate reader (Perkin Elmer, Shelton, CT). Data were expressed as relative luminescence units.
On the % scale 0 is the no-effect control and ±100 the full control effect; potency means the concentration at half of the fitted maximal effect.

| SMILES | activity change, negative = inhibition | Potency |
| --- | --- | --- |
| O=C1CCCCC1C1CCCCC1 (stereo not given) | -6.86% | – |
| CCCOCCC | -3.16% | – |
| CCN(CCCc1ccccc1)CCCc1ccccc1 | – | 0.871 µM (active) |
| CCCNC(C)C(=O)Nc1c(C)csc1C(=O)OC (stereo not given) | -20.4% [at 53 µM] | – |
| CC(C)(C)C1CCCCC1=O (stereo not given) | -15% | – |
| CCOc1ccc(NC(N)=O)cc1 | -8.56% | – |
| CC(C)(C)c1cccc(O)c1 | -14.8% | – |
| Cc1nnc(SCC2=C(C(=O)O)N3C(=O)[C@@H](NC(=O)Cn4cnnn4)[C@H]3SC2)s1 | -12.2% [at 53 µM] | – |
| N#CSCC(=O)O | -4.23% [at 53 µM] | – |
| CC/C=C\CCOC(=O)CCCCC | -6.95% | – |
| C[C@@H]1CN(c2c(F)c(F)c3c(=O)c(C(=O)O)cn(C4CC4)c3c2F)C[C@H](C)N1 | -28.8% [at 23.6 µM] | – |
| O=C(C(Cl)Cl)N1CCOC12CCCCC2 | -22.1% | – |
| COc1cc2c(cc1N)oc1ccccc12 | – | 7.25 µM (active) |
| CCCCC1CCC(=O)O1 (stereo not given) | -0.333% | – |
| CC1CN(c2ccccc2)NC1=O (stereo not given) | – | 31.7 µM (active) |
| CCOC(=O)C(Br)c1ccccc1 (stereo not given) | -13.2% | – |
| FC(F)(F)C(F)(F)C(F)(F)C(F)(F)C(F)(F)C(F)(F)C(F)(F)C(F)(F)Br | -5.82% [at 53 µM] | – |
| OCc1c2ccccc2cc2ccccc12 | -19.4% | – |
| FC(F)(F)c1ccccc1 | 1.14% | – |
| CCCCCCn1c(=O)c2c(ncn2C)n(C)c1=O | -3.52% [at 53 µM] | – |

| SMILES | activity change, negative = inhibition | Potency |
| --- | --- | --- |
| CCCCN1C[C@H](O)[C@@H](O)[C@H](O)[C@H]1CO | -12.2% [at 53 µM] | – |
| O=C1CCC(C2CCCCC2)CC1 | -13.8% | – |
| CC(C)CCCCCCc1ccc(OCCOCCO)cc1 | -9.73% | – |
| NCCC(O)(P(=O)(O)O)P(=O)(O)O | -3.49% [at 53 µM] | – |
| CCCCCOc1ccc(C2SC(=O)NC2=O)cc1OCC (stereo not given) | -20.4% [at 53 µM] | – |
| CC(=O)Oc1cc(C(C)C)c(OCCN(C)C)cc1C | – | 15.5 µM (active) |
| NC(=O)Cc1cccc(C(=O)c2ccccc2)c1N | -4.75% [at 53 µM] | – |
| CCC/C=C/CO | -0.412% | – |
| CC(C)C(=O)OC/C=C/c1ccccc1 | -21.9% | – |
| Nc1cccc(S(=O)(=O)O)c1 | – | 71.2 µM (active) |
| COc1ccc(Nc2ccc(OC)cc2)cc1 | – | 36.2 µM (active) |
| CC/C=C\CCOC(=O)C(C)C | -20.9% | – |
| CCOC(=O)c1cc(=O)c2c(OCC(COc3cccc4oc(C(=O)OCC)cc(=O)c34)OC(=O)[C@@H](N)CCCCN)cccc2o1 | -24.1% [at 53 µM] | – |
| Cc1c(N)cccc1N | – | 72.6 µM (active) |
| OCc1ccccc1O | -14.5% [at 53 µM] | – |
| CC[C@H]1CC[C@H](NCc2cc3c(cc2OC)[C@H]2C[C@H]2C(=O)N3C)[C@H](c2ccccc2)N1 | – | 7.1 µM (active) |
| CCC(=O)O[C@]1(C(=O)SCF)[C@H](C)C[C@H]2[C@@H]3C[C@H](F)C4=CC(=O)C=C[C@]4(C)[C@@]3(F)[C@@H](O)C[C@@]21C | -13.9% [at 53 µM] | – |
| CCOc1ccccc1N | – | 3.53 µM (active) |
| COc1nc(C)nc(NC(=O)NS(=O)(=O)c2ccccc2OCCCl)n1 | -15.8% | – |
| CCCCCCCCCC#N | -7.85% | – |
